Assay outcomes deposited in PubChem by National Center for Advancing Translational Sciences (NCATS).
Most compounds without a hit are left out; they make up all but 7.4% or so of the library.
SNCA viab count: GF-AFC viability counterscreen for inhibitors of alpha-synuclein gene (SNCA) expression | 0.12% of 150,000 active | AID 1671193, 2021 | HEK-293-SNCA-luc viability, GF-AFC fluorescence, 24 h | Potency, µM (highest dose often 57.1 µM), for the others: at the top dose activity change, negative = cytotoxicity, most hits filed as cytotoxic;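 further: 0% = DMSO-treated cells and -100% = medium-only wells without cells; nearly all actives have a fitted effect of over 30% in size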
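Cytotoxicity counterscreen: after 24 h compound treatment of genome-edited SNCA-luciferase HEK-293 cells, live-cell protease substrate GF-AFC read by fluorescence after 30 min; activity scaled between DMSO (0%) and medium-only (-100%), curves Hill-fitted.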
FLuc inh: Firefly luciferase inhibition profiling of diverse chemical library using quantitative high-throughput screening | 2.5% of 76,000 active | purified P. pyralis luciferase, luminescence, biochemical | Potency, µM (series often up to 115 µM), hits mostly inhibitors | Luciferin 4-monooxygenase (Photinus pyralis), P08659; further: nearly all actives have a fitted effect of over 65% in size
Target sequence (P08659 whole entry, looked up): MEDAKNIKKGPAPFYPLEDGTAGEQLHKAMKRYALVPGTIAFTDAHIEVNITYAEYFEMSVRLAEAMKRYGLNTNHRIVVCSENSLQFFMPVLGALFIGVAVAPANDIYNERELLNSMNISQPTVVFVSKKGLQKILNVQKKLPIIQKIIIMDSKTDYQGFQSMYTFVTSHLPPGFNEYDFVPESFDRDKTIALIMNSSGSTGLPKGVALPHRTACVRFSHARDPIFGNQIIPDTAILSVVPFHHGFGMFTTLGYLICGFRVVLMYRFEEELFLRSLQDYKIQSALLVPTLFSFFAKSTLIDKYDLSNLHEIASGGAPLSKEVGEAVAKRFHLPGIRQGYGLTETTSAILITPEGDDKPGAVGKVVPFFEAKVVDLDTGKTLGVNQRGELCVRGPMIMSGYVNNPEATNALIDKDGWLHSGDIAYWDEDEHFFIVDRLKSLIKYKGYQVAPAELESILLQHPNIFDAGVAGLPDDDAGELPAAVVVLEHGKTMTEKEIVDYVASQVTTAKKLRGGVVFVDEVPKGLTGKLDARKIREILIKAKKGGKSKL
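FLuc 10nM, D-luciferin 10uM, ATP 10uM, Mg acetate 10mM, Tris acetate pH 7.5, Tween/BSA; cpd qHTS; enzyme added last; CCD luminescence.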
SNCA expr inhib: Primary qHTS assay for inhibitors of alpha-synuclein gene (SNCA) expression. HEK-293 SNCA-luciferase knock-in, luminescence, 24 h. Potency, µM (series often up to 57.2 µM), for inactives: at the highest dose activity change, negative = inhibition, most hits filed as inhibitors. 0.17% of 140,000 active;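 further: plate controls were DMSO cells for no effect and cell-free wells for full effect; nearly all actives have a fitted effect of over 45% in size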
NPR1 antag: Natriuretic polypeptide receptor (hNpr1) antagonism - Primary qHTS; Atrial natriuretic peptide receptor 1 (Homo sapiens), P16066; HEK293 hNpr1 GloSensor cGMP, ANP-stimulated luminescence; Potency, µM (series often up to 46.3 µM), for the others: top-dose activity change, negative = inhibition, hits mostly inhibitors; 1.6% of 76,000 active; AID 1347048, 2019; calls by dose curve; further: nearly all actives have a fitted effect of over 60% in size
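HEK293 cells stably expressing human Npr1 and cGMP GloSensor pGS-40F, loaded 2 h with 2% GloSensor reagent, given compound 30 min at room temperature. Luminescence read before and 20 min after 0.1 nM hNppA.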
3T3 cytotox: Cytotoxic Profiling in NIH 3T3 Cell Line of Diverse Libraries Using Quantitative High-Throughput Screening; 4.3% of 94,000 active; NIH 3T3 viability, CellTiter-Glo ATP luminescence, 48-72 h; AID 1345082, 2018; Potency, µM (top dose mostly 96.7 µM), for inactives: top-dose activity change, negative = cytotoxicity, most hits filed as inhibitors; further: nearly all actives have a fitted effect of over 55% in size
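Luminescent ATP readout (CellTiter-Glo, 10 min RT) after 48 or 72 hr compound exposure of NIH 3T3 cells seeded at 400 cells/well in 1536-well format; quantitative HTS.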
HEK cytotox: Cytotoxic Profiling in HEK 293 Cell Line of Diverse Libraries Using Quantitative High-Throughput Screening | AID 1345083, 2018 | 6.6% of 94,000 active | HEK 293 viability, ATP luminescence (CellTiter-Glo), 48-72 h | Potency, µM (doses to about 115 µM), for the others: at the top dose activity change, negative = cytotoxicity, usual class: inhibitors; further: nearly all actives have a fitted effect of over 60% in size
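Read-out: CellTiter-Glo ATP luminescence. Cells: HEK 293, 250 cells/well. Exposure: 48 or 72 hr, 37 degree Celsius.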
Starred values were filed as active, the others as inactive; i = inactive; u = inconclusive; x = no result given; ! = not confirmed by another sample; [ ] = another dose, or the depositor's remark. Unless noted, the call rests on the fitted dose curve; in most records, active means well fitted curve in the direction sought with a large enough effect; inconclusive means small, poorly fitted or top-dose-only effect, or another doubt; inactive means no such curve, though single readings can be large; an effect the other way counts as inactive or inconclusive. Unless noted, on the % scale 0 is the no-effect control and ±100 the full control effect; potency means the concentration at half of the fitted maximal effect.

SMILES | SNCA viab count | FLuc inh | SNCA expr inhib | NPR1 antag | 3T3 cytotox | HEK cytotox
O=C(NCC1CCC(=O)N(Cc2ccccc2)CC1)C1CCCC1 (stereo not given) | 12% | x | 13% | x | -20% | -1%
Cc1occc1C(=O)N1CCC2(CC1)N=C(CC(C)C)NC2=O | -3% | i | 1% | 6% | i | -4%
CCc1nc2c(c(-c3ccc(Cl)cc3)n1)CCN([S+](=O)([O-])c1ccccc1)CC2 | 10% | i | 23% | -16% | u | 35µM*
COc1cccc(N2CCN(c3nc(C(=O)NCc4cccnc4)cs3)CC2)c1 | -19% | u | u | 11µM* | u | 32µM*
COc1ccc(NC(=O)c2ccc3c(c2)N(C(=O)c2ccc(OC)cc2)CC3)cc1 | -28% | u | 28% | u | u | u
Cc1ccc(S(=O)(=O)N2c3ccccc3CC2c2nnc(C3CCOCC3)o2)cc1F (stereo not given) | -13% | i | -22% | -8% | u | 25µM*
COC(=O)[C@H]1CN(S(C)(=O)=O)CCN1S(C)(=O)=O | 2%[87.6 µM] | i | -12%[87.6 µM] | 4%[70.6 µM] | -15%[174 µM] | i
O=C1CCCCCN1C1CCN(Cc2ccccc2C(F)(F)F)CC1 | -17%[87.6 µM] | i | -15%[87.6 µM] | -7%[70.6 µM] | u | 79µM*
CN(Cc1ccc(C2CCCCO2)s1)CC1CCN(CCc2ccc(F)cc2)CC1 (stereo not given) | -16% | i | 7% | -6% | u | 45µM*
CCOC(=O)[C@H]1[C@@H](O)C(=O)N(Cc2ccccc2)C12CCN(C(=O)c1ccc(Cl)cc1)CC2 | x | x | x | x | u | -17%
CCN1c2cc(C(=O)Nc3ccc(C)cc3)ccc2C(=O)N2CCCCCC21 (stereo not given) | 14%[12.5 µM] | u | 13% | -24% | u | 40µM*
CC(C)Oc1cccc2c1c(NC(=O)C1CCCO1)nn2Cc1ccccc1 (stereo not given) | -4% | i | -7% | 4% | u | 45µM*
CC(C)CCN1CCC2(CN[S+](=O)([O-])c3ccccc3N2)C1 (stereo not given) | -1%[87.6 µM] | i | -8%[87.6 µM] | -26%[70.6 µM] | -25%[138 µM] | u
O=C1COc2ccc(OCC3CC3)nc2CN1Cc1ccccc1 | -11%[87.6 µM] | i | -9%[87.6 µM] | -11%[70.6 µM] | u | u
c1ccc(-c2ccccc2Nc2cnc3ccc(-n4ccnc4)nn23)cc1 | u | i | u | u | 25µM* | 32µM*
CN(C)C(=O)c1ccc(-c2ccc(N3CCCCCC3)nc2)cc1 | -23% | 18µM* | 25% | -23% | u | 32µM*
COc1ccc(N2CCN(C(=O)C3CC(=O)N(c4n[nH]c5cccc(F)c45)C3)CC2)cc1 (stereo not given) | 0% | i | 0% | -15% | -14% | 40µM*
O=C(NCc1cccc(C(F)(F)F)c1)c1ccc2nc(-c3ccccn3)oc2c1 | -1% | x | 34% | x | 40µM* | u
Cc1cccc(OCCc2noc(C3CNC3)n2)c1 | u | i | u | u | 28µM* | 28µM*
CN(C)c1cc(=O)c2ccnc(-c3cccc(C(F)(F)F)c3)c2o1 | 10%[87.6 µM] | i | -11%[87.6 µM] | -9%[70.6 µM] | u | u
Cn1ccnc1CN1CCCC12CCN(c1ccc(C(F)(F)F)cn1)CC2 | -4% | i | 10% | -24% | u | 50µM*
COc1cccc(-c2ccc(CN3CCCC(N[S+](=O)([O-])c4cccs4)C3)cc2)c1 (stereo not given) | -14% | x | -14% | x | 32µM* | 13µM*
Cc1cc(Cn2cc3c4c(cccc42)[C@H](CC(C)C)N[C@H](C(=O)NCCN2CCOCC2)C3)no1 | -20% | i | 3% | 1% | u | u
CNC(=O)c1cc(C)nc2onc(C3CCN(C(=O)c4cccc(Cl)c4)CC3)c12 | x | x | x | x | -31% | -13%
CN(CCO)C[C@@H]1CN(C(=O)c2ccc3c(c2)CCC3)C[C@@H]1CO | -15% | i | -13% | 4% | 4% | -12%
SMILES | SNCA viab count | FLuc inh | SNCA expr inhib | NPR1 antag | 3T3 cytotox | HEK cytotox
O=C1Nc2ccc(-c3cccc(C(F)(F)F)c3)cc2C(=O)N2CCN(C(=O)NC3CCCCC3)C[C@H]12 | -28% | i | u | 1% | u | 35µM*
O=C(Nc1ccc(-c2nnc3n2CCCC3)cc1)c1ccn[nH]1 | 11% | i | -2% | 0% | -1% | 11%
COc1ccc(C(=O)NCCn2cccc2-c2nc(-c3ccccc3)no2)cc1F | -1% | i | -5% | -16% | -20% | -2%
O=C1c2cnc(-c3ccncc3)nc2OCCN1c1ccccc1 | -4%[87.6 µM] | u | 27%[87.6 µM] | -5%[70.6 µM] | -23%[138 µM] | u
Cc1ccccc1-c1[nH]nc2ncc(-c3ccsc3)nc12 | -23%[87.6 µM] | i | -33%[87.6 µM] | -13%[70.6 µM] | u | 32µM*
c1ccc2ncc(CN3CC[C@H](c4nc5ccccc5[nH]4)C3)cc2c1 | -18%[87.6 µM] | i | 30%[87.6 µM] | -16%[70.6 µM] | u | 71µM*
COc1ccc(-c2cc3c(nc2-c2ccccc2)nc(C(=O)NCCN(C)C)n3C)cn1 | -4%[87.6 µM] | i | -30%[87.6 µM] | 3%[70.6 µM] | 79µM* | u
COc1ccc(CNC(=O)Cn2nc(C)c3sc(C(C)C)nc3c2=O)cc1 | -4% | u | -4% | 2% | 0% | 9%
O=C1NC2(CN(Cc3ccc(OC(F)(F)F)cc3)C2)Oc2ccccc21 | -5% | i | 12% | -6% | u | u
COc1ccccc1-c1cccc(CN2CCCC(C(=O)Nc3ccccc3F)C2)c1 (stereo not given) | 5% | x | -4% | x | u | u
NCCO[C@H]1C[C@@H](O)C12CCN(C(=O)Cn1cnnn1)CC2 | -1% | i | 4% | 0% | 3% | i
CC(=O)N1CCN(c2nc(-c3c(C)noc3C)cc3cc(C(C)C)oc23)CC1 | -22%[87.6 µM] | i | 31%[87.6 µM] | -2%[70.6 µM] | 50µM* | u
COc1ccc(C(=O)N2CCC(Cc3nc(C(C)C)no3)CC2)cc1 | 5% | i | u | u | u | u
CCOC(=O)C1CCCCN1C(=O)c1oc2c(Cl)cc(C)cc2c1C (stereo not given) | -15% | i | u | 3% | -8% | -14%
